IMPase Li cell = IMPase inhibition in cells with lithium potentiation. CHO-M1 cells, IP1 TR-FRET (IP-One), carbachol + lithium. Potency, µM (series often up to 59.4 µM), hits mostly inhibitors. 210,000 tested, 0.35% active. AID 1457;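 also: IP1 builds up when IMPase is blocked and the TR-FRET signal falls; nearly all actives have a fitted effect of over 50% in size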
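Readout is a homogeneous TR-FRET IP1 immunoassay (Ex 320, Em 665 and 620), where raised cytosolic IP1 lowers signal. Cells were CHO-M1 treated 30 min at 37C with test compounds plus a little lithium; AC50 values came from Hill-equation fitting.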
LMNA splice mod = LMNA splicing modulation; 200,000 tested, 0.01% active; Potency, µM (series often up to 46.1 µM), actives largely listed as inhibitors; HeLa LMNA splicing GFP/RFP minigene ratio, 48 h; active = well fitted inhibition curve with a large enough effect in the signal ratio, with a control signal flat, not every such curve was filed as active; inconclusive = small, poorly fitted or top-dose-only effect, or effect the other way, or a change in a side signal; the % refers to the signal ratio
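Read-out is the ratio of GFP to DsRed2 object intensity, acquired by 488 nm laser-scanning cytometry on HeLa lamin A-EGFP minigene reporter cells. Compound incubation 48 hrs at 37 °C in Opti-MEM with 2% FBS; DMSO 0.5% final.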
ALDH1A1 block = inhibitors of human aldehyde dehydrogenase 1A1; Potency, µM (doses to about 75.3 µM), actives largely listed as inhibitors; AID 1030; 220,000 tested, 7.3% active; Purified ALDH1A1, NADH fluorescence, propionaldehyde substrate; P00352; active = well fitted inhibition curve with a large enough effect, not every such curve was filed as active; inconclusive = small, poorly fitted or top-dose-only effect, or another doubt; inactive = no such curve, though single readings can be large or run the other way
Target sequence (P00352 whole entry, looked up): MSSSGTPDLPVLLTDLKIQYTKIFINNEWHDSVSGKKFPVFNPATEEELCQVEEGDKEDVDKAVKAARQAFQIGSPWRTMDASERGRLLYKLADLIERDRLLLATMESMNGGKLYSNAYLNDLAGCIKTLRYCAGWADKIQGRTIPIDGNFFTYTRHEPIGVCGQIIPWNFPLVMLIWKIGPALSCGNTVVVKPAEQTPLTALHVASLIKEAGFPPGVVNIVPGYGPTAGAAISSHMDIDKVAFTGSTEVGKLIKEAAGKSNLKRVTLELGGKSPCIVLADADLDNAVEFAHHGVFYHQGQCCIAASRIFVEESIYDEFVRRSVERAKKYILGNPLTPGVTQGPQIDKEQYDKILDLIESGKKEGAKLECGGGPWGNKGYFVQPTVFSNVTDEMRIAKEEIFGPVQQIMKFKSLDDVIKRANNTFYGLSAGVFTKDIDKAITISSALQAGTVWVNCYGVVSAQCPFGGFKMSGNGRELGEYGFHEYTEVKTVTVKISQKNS
KinaseGlo FLuc = Kinase-Glo luciferase inhibition (counter-screen); Kinase-Glo luciferase, ATP luminescence, 8 min; 200,000 tested, 0.28% active; Potency, µM (highest dose often 38.3 µM), actives largely listed as inhibitors; AID 1379; also: nearly all actives have a fitted effect of over 60% in size
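Luminescence was the read-out, taken after 8-minute incubation at ambient temperature. Luciferase turned over luciferin with 10 uM ATP in imidazole pH 7.2 buffer containing KCl, MgCl2, Tween 20 and BSA.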
HPGD block = HPGD (human) dehydrogenase inhibition; purified HPGD, NADH fluorescence kinetic, PGE2 substrate; Potency, µM, hits mostly inhibitors; 150,000 tested, 4.3% active; active = well fitted inhibition curve with a large enough effect, not every such curve was filed as active; inconclusive = small, poorly fitted or top-dose-only effect, or another doubt; inactive = no such curve, though single readings can be large or run the other way
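20 nM HPGD preincubated 15 min at room temperature with compound in 50 mM Tris-HCl pH 8, 0.01% Tween 20. Started with 1 mM NAD+ and 30 uM prostaglandin E2; NADH fluorescence (360/450 nm) read 5 times over 30-s intervals, last minus first.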
Hits are given with their value; . = inactive; ? = inconclusive; / = no result given; [ ] = another dose, or the depositor's remark. This is a sample that favours compounds with a hit; in the whole collection about 9% have one here. Unless noted, calls follow the shape of the dose curve; as a rule, active = well fitted curve in the direction sought with a large enough effect; inconclusive = small, poorly fitted or top-dose-only effect, or another doubt; inactive = no such curve, though single readings can be large; an effect the other way counts as inactive or inconclusive.

SMILES | IMPase Li cell | LMNA splice mod | ALDH1A1 block | KinaseGlo FLuc | HPGD block
Cc1ccc2c(CC(=O)NCc3ccc4c(c3)OCO4)coc2c1 | . | . | 4.5µM | . | .
COc1ccc(CN2CCN(S(=O)(=O)c3ccc(C)cc3)CC2)cc1Br | . | . | 20µM | . | .
Cc1nc(N[C@@H](Cc2c[nH]c3ccccc23)C(=O)O)c2oc3ccccc3c2n1 | 11µM | . | . | . | ?
COC(=O)C1=C(C)C(c2ccc(OC)cc2)NC(=O)N1 (centres undefined) | . | / | . | . | /
COc1ccc(/C=C2\SC(=O)NC2=S)cc1OC | . | ? | 17.8µM | . | 15.8µM
Cn1c(CNC(=O)c2ccccc2F)nnc1SCCOc1ccccc1 | . | ? | . | . | /
Cc1nnc2sc(-c3ccccn3)nn12 | . | . | . | . | .
COc1ccccc1Nc1n[nH]c(=S)s1 | . | . | 3.55µM | . | /
Cc1cnc(C(=O)N2CCN(S(=O)(=O)c3ccc4ccccc4c3)CC2)cn1 | . | . | 13µM | . | .
CCOc1ccccc1NC(=O)C(c1ccccc1)N1Cc2ccccc2C1=O (centres undefined) | / | . | / | / | /
O=C(Cc1ccc(Cl)cc1Cl)OCC(=O)N1CCN(C(=O)c2ccco2)CC1 | . | .[9.22 µM] | 14µM | . | /
O=C(/C=C/c1ccc(N2CCCCC2)c([N+](=O)[O-])c1)c1ccc(S(=O)(=O)N2CCCC2)cc1 | . | . | 4.5µM | . | .
CCN(CC)CCCNC(=O)c1ccc(Cc2nc3ccccc3[nH]2)cc1 | / | / | . | . | .
Cc1[nH]nc2c1C1(C(=O)N(Cc3ccc(Cl)cc3)c3ccccc31)C(C#N)=C(N)O2 (centres undefined) | . | . | ? | . | .
O=c1c(Cl)c(N2CCN(c3ccccc3)CC2)cnn1C12CC3CC(CC(C3)C1)C2 | . | . | 10µM | . | .
Cc1cnc(C(=O)Nc2ccccc2-n2cccc2)cn1 | . | . | 16µM | . | .
Cc1nc(SC2CC(=O)N(c3ccc([N+](=O)[O-])cc3)C2=O)nc2c1CCCC2 (centres undefined) | . | . | 1.8µM | . | .
O=C1CCCN1CCCNC(=S)Nc1ccc(Nc2ccccc2)cc1 | . | / | 14.1µM | . | /
COc1c(OC2OC(C(=O)O)C(O)C(O)C2O)cc(O)c2c(=O)cc(-c3ccccc3)oc12 (centres undefined) | . | . | ? | . | ?
CCC1(C)Cc2c(sc(NC(=O)CCC(=O)O)c2C#N)CO1 (centres undefined) | . | . | . | . | .
Cc1ccccc1N(CC(=O)Nc1ccc(S(=O)(=O)N2CCOCC2)cc1)S(C)(=O)=O | . | / | . | . | /
CC(=O)c1cccc(NC(=O)C2CCN(c3nnc(-n4cccc4)s3)CC2)c1 | / | . | / | / | /
CCSc1oc(-c2ccco2)nc1S(=O)(=O)c1ccc(F)cc1 | . | . | 25µM | . | ?
CCN(CC)C(=O)CSc1nc2ncc(Cl)cc2[nH]1 | . | . | ? | . | 13µM
CC1CCCN(C(=O)c2ccc3c(=O)n(Cc4ccc5c(c4)OCO5)c(=S)[nH]c3c2)C1 (centres undefined) | . | ? | 10µM | . | 5µM
SMILES | IMPase Li cell | LMNA splice mod | ALDH1A1 block | KinaseGlo FLuc | HPGD block
O=C(CCNC(=O)c1ccc([N+](=O)[O-])cc1)Nc1nccs1 | . | . | . | . | /
Cc1cc(C(F)(F)F)nc(SCC(=O)Nc2ccccc2)n1 | . | . | . | . | .
CCCC(=O)Nc1cc(C(F)(F)F)ccc1N1CCOCC1 | . | . | 3.2µM | . | /
Cc1cccc(NC2=C(NC(=O)c3ccccc3)C(=O)c3ccccc3C2=O)c1 | . | ? | 25µM | . | ?
COc1ccc(-c2nn(-c3ccccc3)cc2/C=C(\C#N)S(=O)(=O)c2ccccc2)cc1OC | . | . | 8.9µM | . | .
CC(C)CC(=O)NC(=S)Nc1ccc(NC(=O)c2cccs2)cc1 | . | . | ? | . | 7.9µM
CN(C)c1ccc(/C=C(\C#N)c2ccccn2)cc1 | . | ? | 9.5µM | 7.9µM | .
CCOC(=O)C1CCCN(C2CC(=O)N(c3ccccc3)C2=O)C1 (centres undefined) | . | ? | ? | . | /
CC(=O)Oc1cc(C(F)(F)F)ccc1C(=O)O | . | . | ? | . | ?

Screens deposited in PubChem by National Center for Advancing Translational Sciences (NCATS).
